Drawing on PubChem BioAssay, this text covers fold change permeability for 39 compounds.

Unmarked numbers belong to inactive results. Calls of active or inactive are those of the source. Rule as the data show it: active = fold change permeability below about 0.7 or above about 1.3; inactive = in between.

The nature of this test: compounds altering in vitro BBB leakiness – cell-based, FITC-avidin fluorescence, HTS, primary screen (AID 1963498). Also: test concentration not given here. The following applies: brain endothelial barrier, actives lie on both sides.
Turning to `Cn1ccc2cc(NC(=O)Nc3cccnc3)ccc21`, the fold change permeability was 1.2.
With `N#Cc1cc2nc(O)c(O)nc2cc1[N+](=O)[O-]`, the fold change permeability is 1.2.
The same measure for `COc1cc2c[n+](C)c3c4cc5c(cc4ccc3c2cc1OC)OCO5`: 1.1; for `NC(=O)NO`: 1.1; for `Cc1ccc2c(c1CCC(=O)O)CC[C@@H](NS(=O)(=O)c1ccc(Cl)cc1)C2`: 0.8.
For `O=C1OC(=O)C2C3CCC(O3)C12` (centres undefined), the fold change permeability is 0.9.
Consider `Nc1c(C(=O)Nc2c(F)cc(F)cc2Br)sc2nc3c(cc12)CCC3`, for which the fold change permeability was 0.9.
Turning to `CCCc1c(OCCCOc2ccc(OCC(=O)O)cc2)ccc(C(C)=O)c1O`, the fold change permeability is 1.3 (active).
In the case of `CN(C)CCCc1cc(C(=O)Nc2ccc(-c3ccncc3)cc2)ccc1O`, the fold change permeability is 1.
`COc1cccc(NC(=O)/C=C/c2ccc(Cl)cc2)c1`: the fold change permeability was 1.1.
For `CCCC(C(=O)OCCN(CC)CC)(c1ccccc1)c1ccccc1`, the fold change permeability is 1.2.
For the compound `NCc1c[nH]c(=S)n1[C@H]1CCc2c(F)cc(F)cc2C1`, the fold change permeability is 1.4 (active).
The same measure for `COc1ccccc1N1CCN(CCCNc2cc(=O)n(C)c(=O)n2C)CC1`: 1.4 (active).
In the case of `O=C(O)CCCCCCCC(=O)O` it was 1.2.
In the case of `Cc1cc(Cl)ccc1OCCCC(=O)NO`, the fold change permeability is 1.
As for `CN(C)CCCN1c2ccccc2Sc2ccc(C(F)(F)F)cc21`, the fold change permeability was 1.2.
`C=C1C[C@H]2[C@@H]3CCC4=CC(=O)CC[C@@H]4[C@H]3CC[C@]2(C)[C@@]1(OC(C)=O)C(C)=O`: the fold change permeability was 1.1.
For the compound `N=C(N)c1ccc(N)cc1`, the fold change permeability is 1.1.
For `O=C(O)C1=CC(=C(c2ccc(O)c(C(=O)O)c2)c2ccc(O)c(C(=O)O)c2)C=CC1=O`, the fold change permeability was 0.9.
In the case of `Oc1cc2c(c(Cl)c1O)CCNCC2c1ccccc1` (centres undefined) it was 1.6 (active); in that of `NC/C=C/C(=O)O`, 0.8; in that of `CN1C(=O)CC[C@H]1c1cccnc1`, 0.9.
For `CCOC(=O)[C@@H](N)CCC(=O)N[C@@H](CSCc1ccccc1)C(=O)N[C@@H](C(=O)OCC)c1ccccc1`, the fold change permeability is 1.3 (active).
In the case of `Nc1ncnc2c1c(-c1cccc(OCc3ccccc3)c1)cn2C1CC(CN2CCC2)C1` (centres undefined) it was 1.1.
With `Nc1nc(OCc2cc(Br)cs2)c2[nH]cnc2n1`, the fold change permeability is 1.5 (active).
Regarding `CC1(C)CCC2=C(O1)c1ccccc1C(=O)C2=O`, the fold change permeability is 1.8 (active).
In the case of `CCCn1c(=O)c2[nH]c(C3CCCC3)nc2n(CCC)c1=O` it was 1.5 (active).
The same measure for `CC(O)C(O)[C@H]1CNc2nc(N)[nH]c(=O)c2N1` (some centres undefined): 1.4 (active).
In the case of `CC(C)(C)c1ccc(/C=C/C(=O)Nc2ccc3c(c2)OCCO3)cc1` it was 2 (active); in that of `C(=C\c1ccccc1)/CN1CCN(C(c2ccccc2)c2ccccc2)CC1`, 1.2.
With `NCCCNCCCCNCCCN`, the fold change permeability is 1.6 (active).
For the compound `O=C(O)/C=C/c1ccc(O)c(O)c1`, the fold change permeability was 0.8.
The same measure for `OCCN1CCN(CC/C=C2/c3ccccc3Sc3ccc(C(F)(F)F)cc32)CC1`: 1.2.
For the compound `CCCCCC(O)CCCC(=O)O` (centres undefined), the fold change permeability is 1.
As for `CCCCOc1cc(CC2CNC(=O)N2)ccc1OC` (centres undefined), the fold change permeability was 0.8.
In the case of `CCC1(C)CC(=O)NC1=O` (centres undefined), the fold change permeability was 0.7 (active).
In the case of `Cc1nc(N=Nc2ccc(S(=O)(=O)O)cc2S(=O)(=O)O)c(COP(=O)(O)O)c(C=O)c1O` it was 0.9; in that of `C[C@H](CSC(=O)c1ccccc1)C(=O)N1C[C@@H](Sc2ccccc2)C[C@H]1C(=O)O`, 1; in that of `CCCCCCCCCCCCCCCCCCOP(=O)([O-])OC1CC[N+](C)(C)CC1`, 0.9.
